Data: PubChem BioAssay AID1159580 (chemical genetic matrix, 2015)
The campaign covered roughly 5,500 compounds. About 2,000 (36%) were called active. Roughly 18% stayed inconclusive and do not appear here. No stated cut-off is given here; in the data, active means normalized growth mostly below about 0.91 (no sharp cut-off); inconclusive means no clear call, values can overlap the other calls; inactive means mostly above about 0.92. The list shows a part of the results.

Assay: chemical genetic growth profiling, strain panel (AID 1159580);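 further: tested at 20 µM; growth read once vehicle control cultures reached saturation at 30 °C; 1 = growth at the plate median or of vehicle wells; lower values mean less growth of the strain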
Settings: growth OD

Measured: normalized growth

Nc1cc(-c2ccc(Cl)cc2)nc(N)n1
inactive: S. cerevisiae deletion strains, locus YAL013W, strain DEP1, active compounds read low 0.997 | S. cerevisiae deletion strains, locus YBR229C, strain ROT2, active compounds read low 0.991 | S. cerevisiae deletion strains, locus YDL101C, strain DUN1, active compounds read low 0.995 | S. cerevisiae deletion strains, locus YDL134C, strain PPH21, active compounds read low 0.959 | S. cerevisiae deletion strains, locus YDR150W, strain NUM1, active compounds read low 1.02 | S. cerevisiae deletion strains, locus YEL061C, strain CIN8, active compounds read low 0.995 | S. cerevisiae deletion strains, locus YGR078C, strain PAC10, active compounds read low 0.999 | S. cerevisiae deletion strains, locus YHR030C, strain SLT2, active compounds read low 0.963 | S. cerevisiae deletion strains, locus YHR087W, strain rtc3, active compounds read low 0.993 | S. cerevisiae deletion strains, locus YJL187C, strain SWE1, active compounds read low 1 | S. cerevisiae deletion strains, locus YJR043C, strain POL32, active compounds read low 0.982 | S. cerevisiae deletion strains, locus YJR075W, strain HOC1, active compounds read low 0.972 | S. cerevisiae deletion strains, locus YKL190W, strain CNB1, active compounds read low 0.965 | S. cerevisiae deletion strains, locus YLR039C, strain RIC1, active compounds read low 0.914 | S. cerevisiae deletion strains, locus YLR058C, strain SHM2 (second series), active compounds read low 0.993 | S. cerevisiae deletion strains, locus YLR085C, strain ARP6, active compounds read low 1.02 | S. cerevisiae deletion strains, locus YLR262C, strain YPT6, active compounds read low 0.85 | S. cerevisiae deletion strains, locus YML094W, strain GIM5, active compounds read low 1.03 | S. cerevisiae deletion strains, locus YMR219W, strain ESC1, active compounds read low 0.991 | S. cerevisiae deletion strains, locus YMR263W, strain SAP30, active compounds read low 0.996 | S. cerevisiae deletion strains, locus YNL153C, strain GIM3, active compounds read low 0.992 | S. cerevisiae deletion strains, locus YNL298W, strain CLA4 (second series), active compounds read low 0.992 | S. cerevisiae deletion strains, locus YNL322C, strain KRE1, active compounds read low 0.99 | S. cerevisiae deletion strains, locus YNR030W, strain Alg12, active compounds read low 1 | S. cerevisiae deletion strains, locus YOL006C, strain TOP1, active compounds read low 0.944 | S. cerevisiae deletion strains, locus YPL055C, strain LGE1, active compounds read low 1.02 | S. cerevisiae deletion strains, locus YPL241C, strain CIN2, active compounds read low 0.995 | S. cerevisiae deletion strains, locus YPR135W, strain CTF4, active compounds read low 0.939 | S. cerevisiae strains, strain wild type, active compounds read low 0.966
